# Assay results published in PubChem BioAssay (Tox21).
# Results filed as inconclusive are left out. The source made the active and inactive calls. Calls follow the shape of the dose curve; as a rule, active = well fitted inhibition curve with a large enough effect in the repeat runs; inconclusive = weak or mixed curves, or effect the other way; inactive = no such curve, though single readings can be large or run the other way.
# Target: Nuclear receptor ROR-gamma (Homo sapiens) (UniProt P51449)
# Test: qHTS assay to identify small molecule antagonists of the retinoid-related orphan receptor gamma (ROR-gamma) signaling pathway (AID 1159521; also: top concentration of the series differs between compounds; nearly all actives have a fitted effect of over 50% in size)
# Details: Tet-on RORgamma CHO cells, RORE-luciferase, 16 h; series mostly up to 92.4 µM
# Excerpt: U.S. Tox21 Program National Center for Advancing Translational Sciences [NCATS] NIH Chemical Genomics Center [NCGC] U.S. Environmental Protection Agency [EPA] National Institutes of Environmental Health Sciences [NIEHS] National Toxicology Program [NTP] U.S. Food and Drug Administration [FDA] Tox21 Assay Overview: Nuclear steroid hormone receptors are involved in many biological processes including inflammatory responses, cell proliferation, and apoptosis. Environmental factors or compounds disrupting these nuclear receptor pathways and gene expression may promote susceptibility to immunotoxicants and autoimmune diseases. One important group of these expression factors are the retinoid-related orphan receptors. To assess compounds that may interfere with the retinoid-related orphan receptor gamma (ROR-gamma) transcription factor, a cell-based luciferase assay was used. The CHO cell-based assay utilizes a TET-inducible ROR expression factor and ROR response element-LUC reporter gene. Reporter gene activity was induced using Doxycycline Hyclate and measured after 16 hr incubation. Tet-on ROR gamma CHO cells were used to screen against the Tox21 10K compound library for ROR gamma antagonists by quantification of decreased reporter gene activity in terms of decreased luminescence.
# Tox21 Assay Protocol Summary: Tet-on ROR gamma CHO cells were dispensed at 1,000 cells in 4 uL of culture medium per well into white wall/solid bottom 1536-well plates using a Multidrop Combi (Thermo Scientific, Waltham, MA) dispenser. Following incubation at 37 C and 5% CO2 for 4 hr, 23 nL of compounds dissolved in DMSO, positive controls or DMSO only were transferred by a Pintool station (Kalypsys, San Diego, CA) and after 2 hr incubation at 37 C, one ul of 1 uM (final concentration) of Doxycycline Hyclate was added to all the wells by using a Flying Reagent Dispenser (FRD) (Aurora Discovery, San Diego, CA). After 16 hr incubation at 37 C and 5% CO2, 5 uL of ONE-Glo reagent (Promega Corporation, Madison, WI) was added to each assay plate using FRD. After 30 min incubation at room temperature, luminescence was quantified on a ViewLux plate reader (Perkin Elmer, Waltham, MA).
# % is scaled to controls: 0 for no effect and ±100 for the full control effect.
SMILES,outcome,"activity change, negative = inhibition"
CCCCCCOC(=O)CC,inactive,–
COc1cc(C(=S)N2CCOCC2)cc(OC)c1OC,inactive,–
N[C@@H](COP(=O)(O)O)C(=O)O,–,-15% [at 19 µM] (inactive)
CC(=O)NCc1c(I)c(NC(C)=O)c(I)c(C(=O)O)c1I,inactive,–
CC(C)CCCC(C)(C)O,inactive,–
C=COCCOCCOCCOC=C,inactive,–
CCN1CCc2nc(N)oc2CC1,inactive,–
c1ccc2nccnc2c1,inactive,–
COCCc1ccc(OCC2CO2)cc1 (stereo not given),inactive,–
CC(S)C(=O)NCC(=O)O (stereo not given),inactive,–
CC(C(=O)O)c1ccc2c(c1)CC(=O)c1ccccc1S2 (stereo not given),inactive,–
Cc1cccc(C)c1NC(=O)c1ccccc1C(=O)O,inactive,–
CCOC(=O)c1ncn2c1CN(C)C(=O)c1cc(F)ccc1-2,inactive,–
O=C1O[C@@H]2[C@@H](O)[C@H](O)O[C@@H]2[C@H]1O,inactive,–
CCC(C=O)CC,inactive,–
BrCCCCCBr,inactive,–
COc1cc(N)ccc1C,inactive,–
COc1cc(NS(=O)(=O)c2ccc(N)cc2)nc(OC)n1,inactive,–
CC(C)CC(=O)O,inactive,–
CCCCCCCCC(=O)Cl,inactive,–

SMILES,outcome,"activity change, negative = inhibition"
Cc1ccccc1OCC(O)CO (stereo not given),inactive,–
COc1ccc2c(c1)C(=O)N(CCc1ccc(S(=O)(=O)NC(=O)NC3CCCCC3)cc1)C(=O)C2(C)C,inactive,–
COC(=O)C1CC(=O)C(C(=O)OC)CC1=O (stereo not given),–,0.663% [at 8.39 µM] (inactive)
CC(=O)Nc1ccc(S(=O)(=O)Nc2ccc([N+](=O)[O-])cc2)cc1,inactive,–
Cc1[nH]cnc1-c1ccc(Cl)cc1,inactive,–
Cc1cc2cc3c(C)cc(=O)oc3c(C)c2o1,inactive,–
CCOc1cc([N+](=O)[O-])c(OCC)cc1N1CCOCC1,inactive,–
CN(C)c1ccc(C=O)cc1,inactive,–
CC(=O)c1ccc2c(c1)Cc1ccccc1-2,inactive,–
Cc1cccc2nccnc12,inactive,–
Cc1nc2n(c(=O)c1CCN1CCC(c3noc4cc(F)ccc34)CC1)CCC[C@H]2O,–,29.3% [at 19 µM] (inactive)
NCCS,inactive,–
Cc1c(I)c(=O)n(-c2ccccc2)n1C,inactive,–
COC(=O)c1ccccc1C(=O)c1ccc(OCCN2CCCCC2)cc1,inactive,–
CNC(=O)[C@H]1O[C@@H](n2cnc3c(NCc4cc(Cl)ccc4OCc4cc(C)no4)ncnc32)[C@H](O)[C@@H]1N,inactive,–
Cc1cc(C(C)(C)C)c(O)c(C)c1CC1=NCCN1,inactive,–
Oc1cn2c(n1)Nc1ccc(Cl)c(Cl)c1C2,–,0.185% [at 19 µM] (inactive)
CCC(C)NC(N)=O (stereo not given),inactive,–
CCCCCCCCCCCCCC,inactive,–
COc1ccc2nc(SCc3ncc(C)c(OC)c3C)[nH]c2c1,inactive,–
